For 40 targets, log2 fold change results are on record in the supplement of paper PMC10849652.

Targets with a hit are over-represented here; the source holds about 7,900 in all. About 0.6% of all pairs of compound and target were hits. Unmarked numbers belong to inactive results.

Compound in this assay: c1cn2cc(-c3ccc4cn[nH]c4c3)nc(Nc3ccc(N4CCOCC4)cc3)c2n1 [entospletinib]
In words: log2 fold change, soluble protein after heating vs DMSO (PISA); higher = thermal stabilisation; K562 cells, 10 uM, 30 min; active = over 0.2 and 3.5 SD of the protein, either way, in both replicates (recomputed). The procedure, abridged: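 K562 cells at 2×10^6 cells/mL were treated for 30 min with 10 μM compound, and aliquots were heated for 3 min over 48°C-58°C before pooling. Extraction used PBS with 0.5% NP-40 at 4°C, and soluble protein was the supernatant after 21,000xg for 90 min, measured by TMTpro 16plex LC-MS/MS with channel sums equalised. Thermal stability values, relative to control samples and from duplicates, are log2 fold changes.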

Chain of UniProt Q7Z3J2 (Q7Z3J2 whole entry, looked up): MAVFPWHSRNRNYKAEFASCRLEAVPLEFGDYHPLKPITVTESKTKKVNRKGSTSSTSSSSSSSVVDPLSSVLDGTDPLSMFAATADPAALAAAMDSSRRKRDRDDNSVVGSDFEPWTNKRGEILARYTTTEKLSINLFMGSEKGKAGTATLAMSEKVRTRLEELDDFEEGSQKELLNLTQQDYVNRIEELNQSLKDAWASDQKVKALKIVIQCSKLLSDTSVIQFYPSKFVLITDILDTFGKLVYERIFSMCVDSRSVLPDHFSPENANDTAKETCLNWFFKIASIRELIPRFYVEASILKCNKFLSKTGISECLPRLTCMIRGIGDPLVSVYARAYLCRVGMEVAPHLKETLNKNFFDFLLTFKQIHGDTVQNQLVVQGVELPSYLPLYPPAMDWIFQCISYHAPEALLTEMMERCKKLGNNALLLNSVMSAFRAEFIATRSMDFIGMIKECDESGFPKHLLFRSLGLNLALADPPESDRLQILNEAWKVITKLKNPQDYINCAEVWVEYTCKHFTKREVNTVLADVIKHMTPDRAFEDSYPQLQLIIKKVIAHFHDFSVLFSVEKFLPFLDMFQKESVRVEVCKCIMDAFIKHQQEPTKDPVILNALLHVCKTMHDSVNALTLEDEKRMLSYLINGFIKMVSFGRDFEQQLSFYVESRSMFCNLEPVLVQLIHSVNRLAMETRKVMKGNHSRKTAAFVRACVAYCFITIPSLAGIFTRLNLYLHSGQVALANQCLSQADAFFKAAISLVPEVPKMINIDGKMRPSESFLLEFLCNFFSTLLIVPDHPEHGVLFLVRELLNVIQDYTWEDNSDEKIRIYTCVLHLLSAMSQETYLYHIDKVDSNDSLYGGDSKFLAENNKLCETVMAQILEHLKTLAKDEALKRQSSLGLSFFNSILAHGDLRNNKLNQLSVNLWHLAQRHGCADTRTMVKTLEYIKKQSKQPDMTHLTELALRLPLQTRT
Chain of UniProt Q9UID3 (Q9UID3 whole entry, looked up): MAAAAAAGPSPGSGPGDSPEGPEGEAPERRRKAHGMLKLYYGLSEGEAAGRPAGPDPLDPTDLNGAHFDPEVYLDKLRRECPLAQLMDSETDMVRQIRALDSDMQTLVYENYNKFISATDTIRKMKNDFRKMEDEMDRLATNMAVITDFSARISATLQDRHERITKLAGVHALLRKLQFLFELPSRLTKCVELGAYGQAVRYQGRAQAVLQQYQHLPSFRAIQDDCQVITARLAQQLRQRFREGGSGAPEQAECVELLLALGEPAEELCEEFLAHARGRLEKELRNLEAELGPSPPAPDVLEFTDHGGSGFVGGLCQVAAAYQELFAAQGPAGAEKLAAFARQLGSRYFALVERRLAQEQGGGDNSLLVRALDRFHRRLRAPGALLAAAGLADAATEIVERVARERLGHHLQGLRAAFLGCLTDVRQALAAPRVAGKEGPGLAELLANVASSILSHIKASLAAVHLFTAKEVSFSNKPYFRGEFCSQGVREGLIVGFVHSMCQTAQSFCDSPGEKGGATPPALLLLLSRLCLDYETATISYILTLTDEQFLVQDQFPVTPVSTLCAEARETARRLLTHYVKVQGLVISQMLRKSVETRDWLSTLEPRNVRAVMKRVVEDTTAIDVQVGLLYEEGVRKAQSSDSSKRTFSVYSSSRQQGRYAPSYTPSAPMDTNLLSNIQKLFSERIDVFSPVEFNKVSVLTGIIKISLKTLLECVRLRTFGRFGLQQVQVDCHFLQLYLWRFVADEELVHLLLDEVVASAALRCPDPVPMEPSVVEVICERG
Chain of UniProt Q969T4 (Q969T4 whole entry, looked up): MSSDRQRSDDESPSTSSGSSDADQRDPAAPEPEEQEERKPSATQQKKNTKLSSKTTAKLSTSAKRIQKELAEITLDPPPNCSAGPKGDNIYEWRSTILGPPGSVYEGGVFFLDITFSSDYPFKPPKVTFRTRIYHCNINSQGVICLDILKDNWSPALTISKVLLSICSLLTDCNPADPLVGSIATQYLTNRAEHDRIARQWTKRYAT
Chain of UniProt Q7Z6J8 (Q7Z6J8 whole entry, looked up): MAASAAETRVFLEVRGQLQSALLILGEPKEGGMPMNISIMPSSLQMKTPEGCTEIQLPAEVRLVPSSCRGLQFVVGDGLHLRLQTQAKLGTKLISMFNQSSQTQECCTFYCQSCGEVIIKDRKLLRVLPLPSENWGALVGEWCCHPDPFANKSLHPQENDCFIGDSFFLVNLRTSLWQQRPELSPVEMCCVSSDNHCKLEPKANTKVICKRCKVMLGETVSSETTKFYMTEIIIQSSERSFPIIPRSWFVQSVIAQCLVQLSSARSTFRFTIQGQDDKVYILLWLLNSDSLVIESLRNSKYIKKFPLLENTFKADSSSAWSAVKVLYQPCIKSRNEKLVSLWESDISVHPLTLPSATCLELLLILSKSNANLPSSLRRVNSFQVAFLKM
Chain of UniProt P61960 (P61960 whole entry, looked up): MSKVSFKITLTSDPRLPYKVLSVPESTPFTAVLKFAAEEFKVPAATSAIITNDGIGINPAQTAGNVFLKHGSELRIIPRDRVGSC
Chain of UniProt P51668 (P51668 whole entry, looked up): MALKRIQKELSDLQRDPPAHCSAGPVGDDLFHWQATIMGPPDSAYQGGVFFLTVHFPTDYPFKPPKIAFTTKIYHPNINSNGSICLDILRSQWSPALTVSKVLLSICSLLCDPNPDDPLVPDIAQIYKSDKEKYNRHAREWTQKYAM
Chain of UniProt Q5BJH2 (Q5BJH2 whole entry, looked up): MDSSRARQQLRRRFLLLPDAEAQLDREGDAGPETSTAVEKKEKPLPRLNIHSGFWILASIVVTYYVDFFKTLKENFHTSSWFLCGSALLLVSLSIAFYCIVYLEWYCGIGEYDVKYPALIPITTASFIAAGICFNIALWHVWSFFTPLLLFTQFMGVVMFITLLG
Chain of UniProt Q9NVA4 (Q9NVA4 whole entry, looked up): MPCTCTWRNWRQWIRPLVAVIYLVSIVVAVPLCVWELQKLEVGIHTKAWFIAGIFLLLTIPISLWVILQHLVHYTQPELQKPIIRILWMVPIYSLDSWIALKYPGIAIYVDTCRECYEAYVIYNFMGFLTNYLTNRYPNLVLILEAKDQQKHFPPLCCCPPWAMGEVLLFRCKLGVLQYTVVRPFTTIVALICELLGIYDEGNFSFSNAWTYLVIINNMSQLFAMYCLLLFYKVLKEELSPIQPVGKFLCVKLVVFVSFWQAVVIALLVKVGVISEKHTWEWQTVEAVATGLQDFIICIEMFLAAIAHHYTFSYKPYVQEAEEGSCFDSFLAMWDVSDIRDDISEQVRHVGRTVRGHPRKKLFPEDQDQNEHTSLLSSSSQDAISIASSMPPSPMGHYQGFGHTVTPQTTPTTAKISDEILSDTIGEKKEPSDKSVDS
Chain of UniProt Q8N1B4 (Q8N1B4 whole entry, looked up): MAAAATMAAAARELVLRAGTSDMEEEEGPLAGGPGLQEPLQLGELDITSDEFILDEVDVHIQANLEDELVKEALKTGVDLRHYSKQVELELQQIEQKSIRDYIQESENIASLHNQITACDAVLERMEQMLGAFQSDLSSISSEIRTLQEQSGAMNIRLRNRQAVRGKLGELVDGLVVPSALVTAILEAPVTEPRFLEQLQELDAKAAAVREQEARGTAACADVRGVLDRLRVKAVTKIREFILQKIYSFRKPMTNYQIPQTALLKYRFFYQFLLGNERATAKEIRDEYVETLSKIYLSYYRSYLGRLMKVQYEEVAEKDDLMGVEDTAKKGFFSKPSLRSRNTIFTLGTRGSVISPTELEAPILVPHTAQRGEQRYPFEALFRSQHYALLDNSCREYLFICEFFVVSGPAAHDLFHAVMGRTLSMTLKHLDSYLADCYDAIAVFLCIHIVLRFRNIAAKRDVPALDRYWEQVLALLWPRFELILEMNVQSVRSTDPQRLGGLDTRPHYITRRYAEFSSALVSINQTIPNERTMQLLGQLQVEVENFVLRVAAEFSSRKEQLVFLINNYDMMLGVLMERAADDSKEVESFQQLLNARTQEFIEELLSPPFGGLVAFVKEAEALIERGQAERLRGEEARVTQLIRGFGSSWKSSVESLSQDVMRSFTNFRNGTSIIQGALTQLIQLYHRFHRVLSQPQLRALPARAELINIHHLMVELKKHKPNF
Chain of UniProt Q9BZI7 (Q9BZI7 whole entry, looked up): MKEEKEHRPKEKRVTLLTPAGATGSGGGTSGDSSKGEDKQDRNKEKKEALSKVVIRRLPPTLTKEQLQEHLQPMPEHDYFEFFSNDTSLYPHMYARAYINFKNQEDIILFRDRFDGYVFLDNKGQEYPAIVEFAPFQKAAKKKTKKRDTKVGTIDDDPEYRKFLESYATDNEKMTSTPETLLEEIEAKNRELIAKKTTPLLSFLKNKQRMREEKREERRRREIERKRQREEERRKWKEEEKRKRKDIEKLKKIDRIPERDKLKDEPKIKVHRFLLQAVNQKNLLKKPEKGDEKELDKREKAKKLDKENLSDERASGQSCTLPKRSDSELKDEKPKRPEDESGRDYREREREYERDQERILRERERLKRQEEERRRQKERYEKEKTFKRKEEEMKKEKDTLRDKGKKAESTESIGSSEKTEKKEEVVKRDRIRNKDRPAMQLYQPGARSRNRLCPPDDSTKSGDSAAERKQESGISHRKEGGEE
Chain of UniProt Q9UGM6 (Q9UGM6 whole entry, looked up): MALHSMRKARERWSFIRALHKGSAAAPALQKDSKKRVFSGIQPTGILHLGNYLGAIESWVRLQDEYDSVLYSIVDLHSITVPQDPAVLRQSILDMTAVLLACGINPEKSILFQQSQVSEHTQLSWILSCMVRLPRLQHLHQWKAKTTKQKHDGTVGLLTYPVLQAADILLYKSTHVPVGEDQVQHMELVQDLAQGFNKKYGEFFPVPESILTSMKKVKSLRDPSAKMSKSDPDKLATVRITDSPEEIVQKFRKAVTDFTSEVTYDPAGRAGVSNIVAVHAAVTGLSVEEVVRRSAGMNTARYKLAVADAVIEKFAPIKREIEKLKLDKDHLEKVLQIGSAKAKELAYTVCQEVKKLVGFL

Take UBE3D (UniProt Q7Z6J8): the log2 fold change is 0.091.

As for UBE2E3 (UniProt Q969T4), the log2 fold change was -0.002.

Turning to TMEM63B (UniProt Q5T3F8), the log2 fold change was 0.011.

Regarding VPS39 (UniProt Q96JC1), the log2 fold change was -0.007.

Regarding TRAPPC11 (UniProt Q7Z392), the log2 fold change was 0.012.

In the case of XPO1 (UniProt O14980), the log2 fold change is -0.016.

Regarding TMEM184C (UniProt Q9NVA4), the log2 fold change was 0.041.

For the target UBAP2L isoform 1 (UniProt Q14157), the log2 fold change is -0.065.

Regarding VPS51 (UniProt Q9UID3), the log2 fold change was 0.007.

Consider WBP4 (UniProt O75554), for which the log2 fold change was 0.036.

For TRIM28 (UniProt Q13263), the log2 fold change was -0.025.

On to UTP4 (UniProt Q969X6), for which the log2 fold change was -0.058.

As to USP14 (UniProt P54578), the log2 fold change is -0.03.

For the target UGDH (UniProt O60701), the log2 fold change was -0.033.

As for UBA52 (UniProt P62987), the log2 fold change was 0.159.

In the case of VPS35L (UniProt Q7Z3J2), the log2 fold change is 0.011.

With TMEM106B (UniProt Q9NUM4), the log2 fold change is -0.049.

As to VPS52 (UniProt Q8N1B4), the log2 fold change is 0.062.

For TMEM179B (UniProt Q7Z7N9), the log2 fold change was 0.098.

Take WARS2 (UniProt Q9UGM6): the log2 fold change is -0.042.

On to UFM1 isoform 2 (UniProt P61960), for which the log2 fold change is 0.079.

As for TNFRSF8 (UniProt P28908), the log2 fold change is 0.002.

With TTI2 (UniProt Q6NXR4), the log2 fold change is 0.062.

Turning to USP34 (UniProt Q70CQ2), the log2 fold change was -0.002.

Consider WNK1 isoform 7 (UniProt Q9H4A3), for which the log2 fold change was -0.005.

For WDR37 isoform 2 (UniProt Q9Y2I8), the log2 fold change is -0.004.

For USP25 isoform 3 (UniProt Q9UHP3), the log2 fold change was 0.

With UFD1 isoform 1 (UniProt Q92890), the log2 fold change was -0.047.

On to TRIM23 (UniProt P36406), for which the log2 fold change is -0.041.

As to UPF3B (UniProt Q9BZI7), the log2 fold change is 0.098.

Consider WDCP (UniProt Q9H6R7), for which the log2 fold change was -0.024.

On to TSC2 (UniProt P49815), for which the log2 fold change was -0.17.

In the case of WASHC2C, A0A096LPC5, the log2 fold change is 0.085.

On to WDR41 (UniProt Q9HAD4), for which the log2 fold change was -0.019.

On to TOM1L1 (UniProt O75674), for which the log2 fold change was 0.038.

With UBE2D1 (UniProt P51668), the log2 fold change is -0.025.

Consider TMEM41A (UniProt Q96HV5), for which the log2 fold change was 0.042.

Consider TUT4 (UniProt Q5TAX3), for which the log2 fold change is 0.066.

In the case of TRMT10A (UniProt Q8TBZ6), the log2 fold change was -0.055.

As to TMEM128 (UniProt Q5BJH2), the log2 fold change is 0.018.
